# Compound activity from PubChem.
# The full list was thinned out, with hits kept by preference.
# ROC1-CUL1 inh – blocks human RBX1-Cullin-1 di-ubiquitin formation; in vitro K48 di-Ub FRET, acceptor:donor ratio, 45 min; P62877+Q13616; inhibition, % at 10 µM; 0.6% of 140,000 active; in the data active = inhibition above about 25%
# Hits are given with their value; n = inactive.
SMILES,ROC1-CUL1 inh
COc1ccc(-c2ccc3c(N)c(C(=O)c4ccccc4)sc3n2)cc1OC,n
O=C1NN(c2ccccc2)C(=O)/C1=C/c1cccc(OCc2ccc(Cl)c(Cl)c2)c1,n
Cc1cccc(C(=O)NC2(C(F)(F)F)NC(=O)N(c3ccc(Cl)cc3)C2=O)c1 (centres undefined),n
CCc1ccc(OCc2nnc(SCC(=O)Nc3ccc(Br)cc3)o2)cc1,n
Cn1c(C2CCCO2)nc2cc(NC(=O)CC3CCCC3)cc(C(=O)NCCc3cccc(F)c3)c21 (centres undefined),n
CCOC(=O)c1c(C)sc(-c2c(-c3cc(C)ccc3C)[nH]c3c2c(=O)[nH]c(=O)n3C)c1O,49
O=C1/C(=C\c2cccc(F)c2)SC(=S)N1c1cccc(C(F)(F)F)c1,n
COc1ccc(/C=C2\SC(=S)N(C3CCCCC3)C2=O)cc1O,n
CCOC(=O)C1=C(C)N=c2s/c(=C\c3cc(Cl)ccc3O)c(=O)n2C1c1ccc(OCC)cc1 (centres undefined),n
CCOc1cc(/C=C2\SC(=Nc3cccc(Cl)c3C)NC2=O)cc(Br)c1OC,n
O=C(O)c1ccc(CC2=NC(=O)N(c3ccccc3)C2=O)cc1,n
COc1ccc(OC)c2c1C(=O)c1ccccc1-2,n
O=C1NC(=O)C(=Cc2cc(O)c(O)c(Br)c2)C(=O)N1,49
CC(C)C(C(=O)O)n1c(O)c(C=C2C=Nc3ccccc32)sc1=S (centres undefined),25
COc1cc(OC)c(OC)cc1/C=C1\C(=O)NC(=S)N(c2ccc(F)cc2)C1=O,n
O=C(O)C(Cc1ccccc1)N1C(=O)/C(=C/c2ccc(Cl)cc2)SC1=S (centres undefined),79.2
O=C1NN(c2ccc(Cl)cc2)C(=O)/C1=C/c1ccc(O)cc1O,n
CCc1nn(-c2cc(Oc3ccccc3C)ncn2)c(N)c1C(N)=O,n
Cc1c(Cl)cccc1N1C(=O)/C(=C/c2cc(C)n(-c3ccc(C#N)cc3)c2C)C(=O)NC1=S,n
O=C1NN(c2cccc(Cl)c2)C(=O)/C1=C/c1ccc(Br)cc1,60
CN(CCC(=O)/C=C/c1cccc(F)c1)CCc1ccc2c(c1)OCO2,49.6
O=C1C(=Cc2ccc(O)c(Br)c2)C(=O)c2ccccc21,n
Cc1ccc(OCCCOc2cccc(/C=C3\C(=O)NN(c4ccccc4)C3=O)c2)cc1,25
Cc1nc(-c2cn[nH]c2-c2ccc(OCc3ccc(Br)cc3)cc2O)cs1,n
Cc1ccc(COc2ccccc2/C=C2\C(=O)NN(c3ccccc3)C2=O)cc1,n
SMILES,ROC1-CUL1 inh
Cc1cc(C(=O)Nc2ccc(C(C)C)cc2)no1,n
COC1(O)C(=O)c2ccccc2C(=O)C1(O)OC (centres undefined),83
O=C1NN(c2ccc(I)cc2)C(=O)/C1=C\c1ccc(Br)cc1,59
COc1ccc(C=C2C(=O)c3ccccc3C2=O)cc1O,n
O=C(O)COc1ccc(Br)cc1/C=C1\SC(=O)N(c2cccc(Cl)c2)C1=O,51
CN1C(=O)N(C)C2(O)c3ccccc3C(=O)C12O (centres undefined),n
CC1=NN(c2ccc(C)cc2)C(O)C1 (centres undefined),75
O=C1NC(=Nc2ccccc2)SC1Cc1ccc(Br)cc1 (centres undefined),n
O=C(C[n+]1ccc(-c2ccccc2)cc1)c1ccccc1,n
CCOC(=O)C1=CN(c2ccc(F)cc2)C=C(C(=O)OCC)C1c1cccc(Cl)c1,n
C[N+]1(C)CCC(C2c3ccccc3CSc3sccc32)CC1 (centres undefined),n
Cc1ccc([C@H]2Nc3ccc(S(=O)(=O)Nc4cccc(Cl)c4C)cc3[C@H]3C=CC[C@H]32)cc1,n
CCOC(=O)C1=C(C)N=c2s/c(=C/c3ccc(O)cc3)c(=O)n2C1c1cc(OC)ccc1OC (centres undefined),n
O=C(/C=C/c1cccc(Cl)c1)Nc1cc(C(F)(F)F)ccc1Cl,n
Cc1ccc(/C=N/NC(=O)CSc2nnc(-c3ccc(Br)cc3)n2C)cc1,n
O=C1NN(c2cc(Cl)cc(Cl)c2)C(=O)/C1=C\c1ccc(F)cc1,85
O=C1NN(c2ccccc2)C(=O)/C1=C/c1ccc(OCc2ccccc2)cc1,n
Cc1cccc(OCCCOc2ccccc2/C=C2\C(=O)NN(c3ccccc3)C2=O)c1,32
Cc1[nH]n(-c2ccccc2)c(=O)c1C(C[N+](=O)[O-])c1ccc(F)cc1 (centres undefined),59
CCOC(=O)C1=C(c2ccccc2)N=c2s/c(=C\c3cc([N+](=O)[O-])ccc3O)c(=O)n2C1c1cccc(OC)c1 (centres undefined),59.8
O=C1NN(c2ccc(Br)cc2)C(=O)/C1=C\c1ccc(O)cc1,n
O=C(Oc1ccc2c(C(F)(F)F)cc(=O)oc2c1)c1ccccc1,n
O=C(NC1=NN(c2c(Cl)cc(Cl)cc2Cl)C(=O)/C1=C/c1ccc(O)cc1)c1cccc([N+](=O)[O-])c1,59.6
C=CCOc1ccc(/C=C2\C(=O)NN(c3ccc(Cl)cc3)C2=O)cc1OC,n
Cc1ccc(NC(=O)NNC(=O)c2ccc(Cn3cccn3)o2)cc1,n
SMILES,ROC1-CUL1 inh
Cc1ccc(C)c(-c2[nH]c3c(c2-c2c(-n4cccc4)n(C)c(=O)n(C)c2=O)c(=O)n(C)c(=O)n3C)c1,n
Cc1cc(=O)oc2cc(OC(=O)c3ccc(=O)oc3)ccc12,n
COc1ccc(CNC(=O)c2cc(F)c(F)c(F)c2F)cc1,n
CCOc1cc(/C=C2\C(=O)NN(c3ccc(Cl)cc3)C2=O)cc(I)c1O,n
CCCN1CCN(C(=O)c2cc(Br)c(CC)s2)CC1,n
C#CCOc1ccc(/C=C2/C(=O)N(c3ccc(C)cc3)N=C2C)cc1OCC,n
Nc1c(Sc2ccccc2)cc(Sc2ccccc2)c2c1C(=O)c1ccccc1C2=O,n
CCOC(=O)C1CCN(C(=O)CN(c2cccc(F)c2)S(C)(=O)=O)CC1,n
C#CCn1c(O)c(N=NC(=O)Cc2cccs2)c2ccccc21,n
CCCN1C(=O)/C(=C\c2ccc(-c3cc(C(=O)O)ccc3C)o2)C(=O)N(c2ccccc2)C1=S,45.1
CCOc1cc(/C=C2\C(=O)N(c3ccccc3)C(=S)N2c2ccc(CC)cc2)c(Br)cc1O,n
CCCCN(Cc1ccccc1)C(=O)COc1ccc(N2CCN(c3ccccn3)CC2)nn1,n
Cc1cc(C)c(S(=O)(=O)n2cccn2)cc1C,n
Cc1cccc(C)c1N1CCN(C(=O)c2cc3ccccc3oc2=O)CC1,n
CCOC(=O)c1c(NC(=O)c2c(F)cccc2F)sc(C)c1-c1cccc(Cl)c1,n
c1ccc2oc(SCCCCCCSc3nc4ccccc4o3)nc2c1,n
CCOC(=O)C1=C(C)N=c2s/c(=C/c3ccoc3)c(=O)n2C1c1ccc(OC)cc1 (centres undefined),n
CCn1c(O)c(C=C2C(C)=Nc3ccccc32)c(=O)[nH]c1=S,n
CCOC(=O)c1c(C)sc(-c2c(-c3cc(C)ccc3C)[nH]c3c2c(=O)n(C)c(=O)n3C)c1O,n
CCCCC1(C)OC(=O)C(=Cc2ccc3c(c2)OCO3)C(=O)O1 (centres undefined),n
Cc1ccccc1/C=C1/SC(=Nc2ccccc2)NC1=O,n
O=C(O)c1cccc(N2C(=O)/C(=C/c3ccc(Cl)cc3)SC2=S)c1,31.4
CCCCN1C(=O)C(=Cc2cccs2)C(=O)N(CCCC)C1=S,n
CC1CN(c2nc(-c3ccc(Cl)cc3)nnc2-c2ccc(Br)cc2)CC(C)N1 (centres undefined),n
CCOC(=O)C1=C(c2ccccc2)N=c2s/c(=C\c3ccc([N+](=O)[O-])o3)c(=O)n2C1c1cccc(OC)c1 (centres undefined),n
SMILES,ROC1-CUL1 inh
O=C1NN(c2ccc(I)cc2)C(=O)/C1=C\c1cccs1,n
COc1ccc(/C=C2\SC(=Nc3cccc(Cl)c3C)NC2=O)c(OC)c1,n
Cc1nnc(CN(C)Cc2cnc(S(=O)(=O)Cc3ccccc3)n2CC(C)C)o1,n
Cc1cccc(C2SCCN2c2ccccc2)c1 (centres undefined),n
Cc1ccc(N2C(=O)/C(=C/c3ccc(Br)cc3)C(=O)N(c3ccccc3)C2=S)cc1,n
CN(CCc1ccccc1)C1CCCN(C(=O)CCc2nc3ccccc3[nH]2)C1 (centres undefined),n
CC(Oc1ccc2ccccc2c1)C(=O)N1CCOCC1 (centres undefined),n
Cc1[nH]n(-c2ccccc2)c(=O)c1C(c1ccc2c(c1)OCO2)c1c(C)[nH]n(-c2ccccc2)c1=O,46
O=C1c2cc(Cl)c(Cl)cc2C(=O)N1c1ccc(F)cc1,n
